# Laboratory results: PMC7862700, “An all-to-all approach to the identification of sequence-specific readers for epigenetic DNA modifications on cytosine”
# Experiments:
# Test in all cases: DAPPL (digital affinity profiling via proximity ligation, sequencing); 10 mM Tris-HCl pH 7.5, 50 mM NaCl, 1 mM DTT, 4% glycerol, room temperature, 30 min; GST-TFs on glutathione beads, 16-mer random dsDNA library, 0.1% formaldehyde crosslink after washing; high values mean tight binding
# FLI1 = target: T1, FLI1 (Homo sapiens, UniProt Q01543 1-452); conditions: protein: recombinant; tags: N-terminal GST; dsDNA, one strand shown
# T1 sequence: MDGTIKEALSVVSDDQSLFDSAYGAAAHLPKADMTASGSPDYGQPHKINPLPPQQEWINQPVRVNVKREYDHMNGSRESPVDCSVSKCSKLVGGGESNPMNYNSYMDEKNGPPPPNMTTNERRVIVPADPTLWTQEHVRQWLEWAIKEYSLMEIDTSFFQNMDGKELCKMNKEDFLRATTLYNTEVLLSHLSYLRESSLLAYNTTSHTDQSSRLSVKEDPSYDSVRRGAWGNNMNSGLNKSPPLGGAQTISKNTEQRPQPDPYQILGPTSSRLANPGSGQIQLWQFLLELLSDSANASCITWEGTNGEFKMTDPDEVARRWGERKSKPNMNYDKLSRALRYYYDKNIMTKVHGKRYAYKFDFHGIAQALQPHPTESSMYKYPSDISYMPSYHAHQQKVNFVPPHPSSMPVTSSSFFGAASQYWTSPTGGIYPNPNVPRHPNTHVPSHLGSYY
# Outline: (§1)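 Human transcription factors carrying a GST fusion were produced in yeast, bound to glutathione beads, tagged with DNA barcodes and pooled together with a tag-only sample. Each pool was held with 200 nmole of a random double-stranded 16-mer DNA library in Tris/NaCl/DTT/glycerol buffer for 30 min at room temperature, then washed, crosslinked in 0.1% formaldehyde, proximity-ligated with BsaI/T4 ligase (1 h, 37 °C), PCR-amplified and sequenced on an Illumina NextSeq500. Binding signal is the read frequency of each hexamer for a given factor divided by its frequency in the tag-only sample.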
# ELK1 = target: T2, ELK1 (Homo sapiens, UniProt P19419 1-428); conditions: protein: recombinant; tags: N-terminal GST; dsDNA, one strand shown
# T2 sequence: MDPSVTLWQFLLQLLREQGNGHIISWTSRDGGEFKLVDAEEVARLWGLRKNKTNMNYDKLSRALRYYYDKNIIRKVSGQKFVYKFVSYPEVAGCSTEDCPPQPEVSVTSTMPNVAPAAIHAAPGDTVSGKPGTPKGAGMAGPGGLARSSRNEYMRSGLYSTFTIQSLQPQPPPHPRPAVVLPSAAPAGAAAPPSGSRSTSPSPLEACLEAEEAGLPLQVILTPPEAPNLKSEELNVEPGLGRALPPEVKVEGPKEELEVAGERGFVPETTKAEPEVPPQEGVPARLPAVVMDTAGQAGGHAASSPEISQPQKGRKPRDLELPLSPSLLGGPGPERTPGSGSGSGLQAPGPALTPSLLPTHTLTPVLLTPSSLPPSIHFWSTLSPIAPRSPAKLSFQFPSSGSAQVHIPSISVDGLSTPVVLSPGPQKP
# Outline: as §1
# GABPA = target: T3, GABPA (Homo sapiens, UniProt Q06546 1-454); conditions: protein: recombinant; tags: N-terminal GST; dsDNA, one strand shown
# T3 sequence: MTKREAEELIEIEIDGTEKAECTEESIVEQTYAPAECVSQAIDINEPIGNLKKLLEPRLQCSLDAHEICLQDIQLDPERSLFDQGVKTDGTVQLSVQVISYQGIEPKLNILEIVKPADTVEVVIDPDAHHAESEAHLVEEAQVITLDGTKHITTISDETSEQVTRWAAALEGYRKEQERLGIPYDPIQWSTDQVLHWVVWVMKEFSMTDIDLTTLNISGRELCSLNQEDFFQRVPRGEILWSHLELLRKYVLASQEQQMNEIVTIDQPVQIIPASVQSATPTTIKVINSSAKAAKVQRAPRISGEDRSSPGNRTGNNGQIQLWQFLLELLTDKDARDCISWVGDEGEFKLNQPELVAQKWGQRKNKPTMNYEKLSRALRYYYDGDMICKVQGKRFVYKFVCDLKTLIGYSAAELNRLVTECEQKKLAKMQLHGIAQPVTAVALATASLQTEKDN
# Outline: as §1
# ERG = target: T4, ERG (Homo sapiens, UniProt P11308 1-479); conditions: protein: recombinant; tags: N-terminal GST; dsDNA, one strand shown
# T4 sequence: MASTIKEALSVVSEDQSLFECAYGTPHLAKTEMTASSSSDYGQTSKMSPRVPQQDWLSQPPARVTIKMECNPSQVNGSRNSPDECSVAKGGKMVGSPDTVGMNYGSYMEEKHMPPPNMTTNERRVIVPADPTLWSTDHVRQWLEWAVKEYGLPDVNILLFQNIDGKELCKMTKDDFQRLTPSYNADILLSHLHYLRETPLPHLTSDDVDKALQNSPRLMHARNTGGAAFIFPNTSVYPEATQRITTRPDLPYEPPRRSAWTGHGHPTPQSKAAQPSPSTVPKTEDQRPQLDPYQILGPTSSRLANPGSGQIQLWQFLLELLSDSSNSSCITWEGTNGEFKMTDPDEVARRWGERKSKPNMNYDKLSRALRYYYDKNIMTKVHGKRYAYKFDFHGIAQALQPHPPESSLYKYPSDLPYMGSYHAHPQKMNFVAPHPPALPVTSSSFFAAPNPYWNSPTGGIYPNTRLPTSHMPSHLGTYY
# Outline: as §1
# ELF1 = ELF1 (Homo sapiens, UniProt P32519 1-619); conditions: protein: recombinant; tags: N-terminal GST; dsDNA, one strand shown
# Outline: as §1
# EHF = target: T5, EHF (Homo sapiens, UniProt Q9NZC4 1-300); conditions: protein: recombinant; tags: N-terminal GST; dsDNA, one strand shown
# T5 sequence: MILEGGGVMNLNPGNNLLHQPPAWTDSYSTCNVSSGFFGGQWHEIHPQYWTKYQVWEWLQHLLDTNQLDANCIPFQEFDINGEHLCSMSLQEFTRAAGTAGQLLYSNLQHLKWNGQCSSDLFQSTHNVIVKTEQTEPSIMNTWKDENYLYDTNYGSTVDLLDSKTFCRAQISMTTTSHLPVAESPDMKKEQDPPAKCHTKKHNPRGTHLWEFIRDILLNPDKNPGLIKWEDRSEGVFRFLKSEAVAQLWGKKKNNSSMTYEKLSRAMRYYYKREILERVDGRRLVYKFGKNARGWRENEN
# Outline: as §1
# SPI1 = SPI1 (Homo sapiens, UniProt P17947 1-270); conditions: protein: recombinant; tags: N-terminal GST; dsDNA, one strand shown
# Outline: as §1
# SPIB = SPIB (Homo sapiens, UniProt Q01892 1-262); conditions: protein: recombinant; tags: N-terminal GST; dsDNA, one strand shown
# Outline: as §1
# ELK3 = target: T6, ELK3 (Homo sapiens, UniProt P41970 1-407); conditions: protein: recombinant; tags: N-terminal GST; dsDNA, one strand shown
# T6 sequence: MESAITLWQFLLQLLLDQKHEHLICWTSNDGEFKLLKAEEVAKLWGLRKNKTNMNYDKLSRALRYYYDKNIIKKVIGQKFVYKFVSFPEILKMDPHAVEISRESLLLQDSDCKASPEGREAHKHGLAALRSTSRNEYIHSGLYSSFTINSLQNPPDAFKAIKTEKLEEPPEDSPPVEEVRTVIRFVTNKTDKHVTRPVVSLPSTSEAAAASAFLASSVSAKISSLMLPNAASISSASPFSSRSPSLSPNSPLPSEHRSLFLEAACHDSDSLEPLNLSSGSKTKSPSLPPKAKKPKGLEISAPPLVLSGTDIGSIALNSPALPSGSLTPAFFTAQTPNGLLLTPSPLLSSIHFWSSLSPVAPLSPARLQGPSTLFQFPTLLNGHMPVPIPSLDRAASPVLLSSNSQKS
# Outline: as §1
# FEV = target: T7, FEV (Homo sapiens, UniProt Q99581 1-238); conditions: protein: recombinant; tags: N-terminal GST; dsDNA, one strand shown
# T7 sequence: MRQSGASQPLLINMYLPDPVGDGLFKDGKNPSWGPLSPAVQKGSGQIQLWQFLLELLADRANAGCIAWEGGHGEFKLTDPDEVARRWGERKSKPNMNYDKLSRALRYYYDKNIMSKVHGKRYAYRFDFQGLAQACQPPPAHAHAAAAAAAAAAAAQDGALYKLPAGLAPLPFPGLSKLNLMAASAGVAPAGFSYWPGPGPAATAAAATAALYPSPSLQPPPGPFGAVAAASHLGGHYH
# Outline: as §1
# ETV5 = ETV5 (Homo sapiens, UniProt P41161 1-510); conditions: protein: recombinant; tags: N-terminal GST; dsDNA, one strand shown
# Outline: as §1
# HSF1 = HSF1 (Homo sapiens, UniProt Q00613 1-529); conditions: protein: recombinant; tags: N-terminal GST; chain copies: 3; dsDNA, one strand shown
# Outline: as §1
# SPIC = target: T8, SPIC (Homo sapiens, UniProt Q8N5J4 1-248); conditions: protein: recombinant; tags: N-terminal GST; dsDNA, one strand shown
# T8 sequence: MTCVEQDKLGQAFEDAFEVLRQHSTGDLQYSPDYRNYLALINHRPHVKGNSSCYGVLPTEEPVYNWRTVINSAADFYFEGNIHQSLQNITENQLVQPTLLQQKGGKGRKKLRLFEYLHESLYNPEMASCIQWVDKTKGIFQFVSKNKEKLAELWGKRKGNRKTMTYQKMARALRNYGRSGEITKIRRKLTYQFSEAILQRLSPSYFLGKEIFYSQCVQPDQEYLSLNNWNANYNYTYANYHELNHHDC
# Outline: as §1
# ELF4 = ELF4 (Homo sapiens, UniProt Q99607 1-663); conditions: protein: recombinant; tags: N-terminal GST; dsDNA, one strand shown
# Outline: as §1
# ELK4 = target: T9, ELK4 (Homo sapiens, UniProt P28324-2 1-405); conditions: protein: recombinant; tags: N-terminal GST; dsDNA, one strand shown
# T9 sequence: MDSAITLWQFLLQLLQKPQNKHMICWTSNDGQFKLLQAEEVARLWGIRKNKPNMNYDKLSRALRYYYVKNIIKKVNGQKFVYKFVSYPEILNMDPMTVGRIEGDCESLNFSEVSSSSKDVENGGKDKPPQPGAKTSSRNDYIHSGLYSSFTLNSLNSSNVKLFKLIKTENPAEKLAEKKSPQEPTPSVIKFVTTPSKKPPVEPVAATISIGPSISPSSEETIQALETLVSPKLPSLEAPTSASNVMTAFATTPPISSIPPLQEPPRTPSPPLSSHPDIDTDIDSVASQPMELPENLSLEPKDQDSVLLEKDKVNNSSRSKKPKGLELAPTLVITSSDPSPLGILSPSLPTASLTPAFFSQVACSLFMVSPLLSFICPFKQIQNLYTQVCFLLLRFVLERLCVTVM
# Outline: as §1
# ETV2 = target: T10, ETV2 (Homo sapiens, UniProt O00321 1-342); conditions: protein: recombinant; tags: N-terminal GST; dsDNA, one strand shown
# T10 sequence: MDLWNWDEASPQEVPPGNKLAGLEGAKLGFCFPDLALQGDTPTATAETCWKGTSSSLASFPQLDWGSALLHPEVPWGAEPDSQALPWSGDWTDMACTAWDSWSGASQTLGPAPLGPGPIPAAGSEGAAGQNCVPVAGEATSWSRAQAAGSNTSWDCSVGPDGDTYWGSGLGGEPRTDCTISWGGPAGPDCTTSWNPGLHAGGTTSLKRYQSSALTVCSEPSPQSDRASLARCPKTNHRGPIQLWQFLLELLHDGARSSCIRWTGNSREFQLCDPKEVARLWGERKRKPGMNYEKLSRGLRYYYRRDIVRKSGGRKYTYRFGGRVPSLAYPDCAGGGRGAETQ
# Outline: as §1
# ELF3 = target: T11, ELF3 (Homo sapiens, UniProt P78545 1-371); conditions: protein: recombinant; tags: N-terminal GST; dsDNA, one strand shown
# T11 sequence: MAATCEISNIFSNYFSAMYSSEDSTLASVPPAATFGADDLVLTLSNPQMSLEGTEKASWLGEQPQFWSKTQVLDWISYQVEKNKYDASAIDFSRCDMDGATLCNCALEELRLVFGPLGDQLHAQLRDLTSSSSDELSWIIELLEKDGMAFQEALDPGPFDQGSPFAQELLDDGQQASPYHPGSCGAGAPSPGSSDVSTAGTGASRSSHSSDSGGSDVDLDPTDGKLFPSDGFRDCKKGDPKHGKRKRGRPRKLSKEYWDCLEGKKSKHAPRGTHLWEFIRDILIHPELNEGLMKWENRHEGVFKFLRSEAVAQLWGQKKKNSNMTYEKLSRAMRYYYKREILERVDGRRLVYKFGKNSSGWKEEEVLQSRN
# Outline: as §1
# CRX = CRX (Homo sapiens, UniProt O43186 1-299); conditions: protein: recombinant; tags: N-terminal GST; dsDNA, one strand shown
# Outline: as §1
# ETV1 = ETV1 (Homo sapiens, UniProt P50549 1-477); conditions: protein: recombinant; tags: N-terminal GST; dsDNA, one strand shown
# Outline: as §1
# CRX, sequence (O43186 whole entry): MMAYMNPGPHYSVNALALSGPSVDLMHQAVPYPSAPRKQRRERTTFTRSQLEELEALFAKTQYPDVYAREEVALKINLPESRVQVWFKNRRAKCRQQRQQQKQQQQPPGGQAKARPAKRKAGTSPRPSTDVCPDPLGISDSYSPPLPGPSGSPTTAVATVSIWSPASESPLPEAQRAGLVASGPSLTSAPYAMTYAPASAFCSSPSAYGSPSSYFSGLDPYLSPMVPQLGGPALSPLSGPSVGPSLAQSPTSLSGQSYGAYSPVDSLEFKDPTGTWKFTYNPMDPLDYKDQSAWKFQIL
# ETV1, sequence (P50549 whole entry): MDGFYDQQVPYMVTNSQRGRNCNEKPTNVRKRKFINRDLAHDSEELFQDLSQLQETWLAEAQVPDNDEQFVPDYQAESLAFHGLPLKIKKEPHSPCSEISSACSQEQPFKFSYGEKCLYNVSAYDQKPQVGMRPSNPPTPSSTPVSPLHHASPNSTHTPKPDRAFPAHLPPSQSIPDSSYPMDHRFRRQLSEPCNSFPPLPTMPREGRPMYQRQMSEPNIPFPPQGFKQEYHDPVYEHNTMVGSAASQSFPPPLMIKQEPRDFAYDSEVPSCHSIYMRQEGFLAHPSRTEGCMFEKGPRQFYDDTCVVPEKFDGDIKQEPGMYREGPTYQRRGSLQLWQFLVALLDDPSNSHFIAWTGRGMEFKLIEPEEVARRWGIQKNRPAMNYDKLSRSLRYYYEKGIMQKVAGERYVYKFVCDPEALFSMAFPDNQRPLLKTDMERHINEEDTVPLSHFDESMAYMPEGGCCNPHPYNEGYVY
# SPIB, sequence (Q01892 whole entry): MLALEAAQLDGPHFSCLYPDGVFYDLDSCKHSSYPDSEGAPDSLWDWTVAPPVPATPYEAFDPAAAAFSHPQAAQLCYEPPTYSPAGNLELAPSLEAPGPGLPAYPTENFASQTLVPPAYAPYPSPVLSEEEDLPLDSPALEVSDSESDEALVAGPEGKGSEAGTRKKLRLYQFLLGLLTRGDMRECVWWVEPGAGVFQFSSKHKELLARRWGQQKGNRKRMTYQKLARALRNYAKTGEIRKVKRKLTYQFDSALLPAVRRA
# HSF1, sequence (Q00613 whole entry): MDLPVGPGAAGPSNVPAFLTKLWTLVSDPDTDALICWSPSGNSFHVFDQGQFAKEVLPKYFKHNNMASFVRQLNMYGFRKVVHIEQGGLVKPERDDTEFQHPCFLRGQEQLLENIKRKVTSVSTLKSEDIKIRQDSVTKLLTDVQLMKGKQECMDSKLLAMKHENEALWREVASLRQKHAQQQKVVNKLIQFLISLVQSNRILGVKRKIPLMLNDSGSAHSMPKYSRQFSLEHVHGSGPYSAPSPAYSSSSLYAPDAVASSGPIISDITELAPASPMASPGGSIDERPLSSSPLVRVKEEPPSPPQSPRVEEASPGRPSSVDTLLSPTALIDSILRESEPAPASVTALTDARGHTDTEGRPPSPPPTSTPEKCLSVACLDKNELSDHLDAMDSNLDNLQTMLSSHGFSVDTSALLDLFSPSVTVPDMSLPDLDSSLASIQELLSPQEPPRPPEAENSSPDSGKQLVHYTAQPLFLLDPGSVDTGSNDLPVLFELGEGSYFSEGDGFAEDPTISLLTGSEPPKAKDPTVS
# ELF4, sequence (Q99607 whole entry): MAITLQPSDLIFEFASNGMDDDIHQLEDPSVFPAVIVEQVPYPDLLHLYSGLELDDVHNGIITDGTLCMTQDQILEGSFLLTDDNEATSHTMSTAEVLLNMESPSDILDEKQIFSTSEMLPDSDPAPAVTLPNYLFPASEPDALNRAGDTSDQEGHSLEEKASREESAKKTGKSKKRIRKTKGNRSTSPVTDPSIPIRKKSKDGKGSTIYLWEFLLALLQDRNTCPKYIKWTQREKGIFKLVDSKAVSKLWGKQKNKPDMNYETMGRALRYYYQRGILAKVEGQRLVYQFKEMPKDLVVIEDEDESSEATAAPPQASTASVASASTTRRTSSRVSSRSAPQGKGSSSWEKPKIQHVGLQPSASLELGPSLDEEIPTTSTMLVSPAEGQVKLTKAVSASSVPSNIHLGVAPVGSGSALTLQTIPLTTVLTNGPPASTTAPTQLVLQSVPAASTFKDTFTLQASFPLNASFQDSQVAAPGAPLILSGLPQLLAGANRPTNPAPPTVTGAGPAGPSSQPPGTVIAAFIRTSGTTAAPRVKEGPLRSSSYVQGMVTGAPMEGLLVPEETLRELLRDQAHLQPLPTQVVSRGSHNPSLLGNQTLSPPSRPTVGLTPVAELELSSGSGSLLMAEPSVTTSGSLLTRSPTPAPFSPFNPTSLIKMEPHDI
# ETV5, sequence (P41161 whole entry): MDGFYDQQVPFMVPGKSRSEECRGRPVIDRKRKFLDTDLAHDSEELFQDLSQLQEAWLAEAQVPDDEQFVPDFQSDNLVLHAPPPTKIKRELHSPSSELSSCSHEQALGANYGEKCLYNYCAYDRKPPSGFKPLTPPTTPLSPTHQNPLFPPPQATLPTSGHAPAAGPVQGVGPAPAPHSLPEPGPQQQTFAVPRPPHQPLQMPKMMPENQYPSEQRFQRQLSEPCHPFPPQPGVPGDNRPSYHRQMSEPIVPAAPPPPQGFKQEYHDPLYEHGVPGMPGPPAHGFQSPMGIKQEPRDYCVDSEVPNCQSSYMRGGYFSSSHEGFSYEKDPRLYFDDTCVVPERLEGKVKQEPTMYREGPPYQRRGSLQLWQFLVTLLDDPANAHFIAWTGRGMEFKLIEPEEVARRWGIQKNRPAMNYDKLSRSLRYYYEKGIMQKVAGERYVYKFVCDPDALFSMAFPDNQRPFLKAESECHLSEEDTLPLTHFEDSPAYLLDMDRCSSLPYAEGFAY
# ELF1, sequence (P32519 whole entry): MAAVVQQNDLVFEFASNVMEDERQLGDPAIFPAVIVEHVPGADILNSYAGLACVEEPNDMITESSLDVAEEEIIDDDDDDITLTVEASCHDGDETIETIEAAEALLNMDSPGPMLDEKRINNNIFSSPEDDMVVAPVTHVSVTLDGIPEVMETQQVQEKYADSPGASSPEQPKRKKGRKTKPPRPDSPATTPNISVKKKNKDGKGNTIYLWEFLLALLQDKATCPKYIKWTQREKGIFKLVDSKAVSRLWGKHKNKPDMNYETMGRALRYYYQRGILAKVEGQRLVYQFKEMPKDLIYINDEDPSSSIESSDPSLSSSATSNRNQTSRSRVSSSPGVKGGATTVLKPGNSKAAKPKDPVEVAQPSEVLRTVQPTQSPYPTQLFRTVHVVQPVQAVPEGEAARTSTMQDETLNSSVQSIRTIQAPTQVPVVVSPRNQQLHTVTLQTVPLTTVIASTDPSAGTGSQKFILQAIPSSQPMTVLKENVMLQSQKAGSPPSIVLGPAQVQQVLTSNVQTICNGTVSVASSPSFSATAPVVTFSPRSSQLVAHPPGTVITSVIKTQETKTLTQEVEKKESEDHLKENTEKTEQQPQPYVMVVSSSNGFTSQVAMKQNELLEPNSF
sequence,measurement,setting,value
TGCTGG,binding signal,FLI1,"1.08 fold enrichment (6-mer frequency, TF over GST control)"
same,binding signal,ELK1,"1.09 fold enrichment (6-mer frequency, TF over GST control)"
same,binding signal,GABPA,"1.08 fold enrichment (6-mer frequency, TF over GST control)"
same,binding signal,ERG,"1.01 fold enrichment (6-mer frequency, TF over GST control)"
same,binding signal,ELF1,"1.11 fold enrichment (6-mer frequency, TF over GST control)"
same,binding signal,EHF,"1.11 fold enrichment (6-mer frequency, TF over GST control)"
same,binding signal,SPI1,"1.19 fold enrichment (6-mer frequency, TF over GST control)"
same,binding signal,SPIB,"1.1 fold enrichment (6-mer frequency, TF over GST control)"
same,binding signal,ELK3,"1.14 fold enrichment (6-mer frequency, TF over GST control)"
same,binding signal,FEV,"1.09 fold enrichment (6-mer frequency, TF over GST control)"
same,binding signal,ETV5,"1.04 fold enrichment (6-mer frequency, TF over GST control)"
same,binding signal,HSF1,"1.43 fold enrichment (6-mer frequency, TF over GST control)"
same,binding signal,SPIC,"1.06 fold enrichment (6-mer frequency, TF over GST control)"
same,binding signal,ELF4,"1.12 fold enrichment (6-mer frequency, TF over GST control)"
same,binding signal,ELK4,"1.27 fold enrichment (6-mer frequency, TF over GST control)"
same,binding signal,ETV2,"1.22 fold enrichment (6-mer frequency, TF over GST control)"
same,binding signal,ELF3,"1.02 fold enrichment (6-mer frequency, TF over GST control)"
same,binding signal,CRX,"1.03 fold enrichment (6-mer frequency, TF over GST control)"
same,binding signal,ETV1,"1.08 fold enrichment (6-mer frequency, TF over GST control)"
